# Tested on: Fibrinogen (Alexa647-labelled)
# Assay: Alexa647-fibrinogen binding to printed small molecules – biochemical, small-molecule microarray, 635/667 nm fluorescence, artefact control for SMM control-protein annotation, profiling panel (AID 1131);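 also: z-score merges 667 nm fluorescence with per-spot signal-to-noise over triplicate slides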
# Conditions: fibrinogen-A647 binding fluorescence, higher = more signal
row,SMILES,composite z-score
1,Cc1ccc(S[C@]2(C(=O)NC3CC3)CC(=O)N(Cc3cc(C(F)(F)F)cc(C(F)(F)F)c3)[C@@H]2c2ccc(CO)cc2)cc1,0.182
2,O=C/C=C/c1ccccc1Cl,0.0503
3,COC(=O)[C@@]1(Cc2ccccc2N=[N+]=[N-])N=C(c2ccc(OCCCO)cc2)O[C@H]1c1ccccc1CN=[N+]=[N-],0.168
4,COC(=O)C(CC#Cc1ccc2c(c1)[C@]1(C(=O)N2)[C@H](C(=O)N2CCCCCCC2)[C@H]2C(=O)O[C@H](c3ccccc3)[C@H](c3ccccc3)N2[C@@H]1c1ccc(O)cc1)C(=O)OC,-2.05
5,C=CCC(OC(C)=O)[C@@H]1[C@@H](N(Cc2cccc3ccccc23)C(=O)c2ccc(C)cc2)c2cc(OCCCO)ccc2N1C(=O)c1ccc(-c2ccccc2)cc1 (stereo not given in full),-0.5
6,CCOC(=O)C[C@H]1[C@H](OC(=O)c2ccccc2-c2ccccc2)[C@@H](NC(=O)C2CCCCC2)c2cc(OCCCO)ccc2N1C(=O)c1ccccc1,0.334
7,CC(C)CNC(=O)[C@@]1(C)c2ccccc2C(=O)N(Cc2ccc(OC(F)(F)F)cc2)[C@H]1c1ccc(CO)cc1,-0.0439
8,C=CC[C@]1(C(=O)O)N=C(c2ccc(OCCCO)cc2)O[C@H]1c1ccccc1,0.243
9,O=C1OCC=C[C@H]2OC34C=CCN(Cc5ccccc5)C(=O)[C@H]3N(CCO)C(=O)[C@@H]4[C@@H]12 (stereo not given in full),-1.04
10,CO[C@@H]1COC(=O)CC=C[C@@H](C)[C@H](OC)COC(=O)CC=C[C@H]1C,-1.05
11,CO[C@H]1COC(=O)[C@@H](C)COC(=O)[C@H](Cc2ccccc2)NC(=O)CC=C[C@H]1C,0.177
12,CN(C)c1ccc(C(O)C2C=CC3C(=O)NC(=O)C3N2Nc2ccc(Cl)cc2Cl)cc1 (stereo not given),0.762
13,COc1ccc([Si](C)(C)[C@H]2[C@H](CCO)O[C@@]3(C(=O)N(Cc4ccccc4)c4ccc(N5C(=O)c6cccc7cccc5c67)cc43)[C@@H]2C)cc1,-0.603
14,CO[C@@H]1COC(=O)CC=C[C@H](C)COC(=O)[C@H](Cc2ccccc2)NC(=O)CC=C[C@H]1C,-0.811
15,CCOC(=O)C[C@H]1[C@H](OC(=O)Cc2ccc3c(c2)OCO3)[C@@H](NC(=O)CC(C)C)c2cc(OCCCO)ccc2N1C(=O)c1ccccc1,0.165
16,CO[C@@H]1COC(=O)[C@H](COCc2ccccc2)NC(=O)CC=C[C@@H](C)[C@H](OC)COC(=O)[C@H](COCc2ccccc2)NC(=O)CC=C[C@H]1C,-0.201
17,CC/C=C/C(=O)N(C[C@@H]1CCCO1)[C@@H]1CC(C(=O)NCCO)=C[C@H](Oc2c(I)cc(CO)cc2OC)[C@H]1O,0.217
18,CCC1=C2CN(Cc3ccccc3Br)[C@@H]([C@@H](O)Cc3ccccc3)C2C=CCC1 (stereo not given in full),0.455
19,CC(=O)NCCCC[C@@H]1NC(=O)[C@@H]2C[C@H](C(=O)NCCCCCNC(=O)CS)[C@H](c3ccc(O)cc3)N2C1=O,-0.786
20,C=C(C)[C@@H]1CC=C(C(O)C2C=CC3C(=O)NC(=O)C3N2Nc2ccccn2)CC1 (stereo not given in full),1.02
21,CCCC=C(CCC)[C@@H](NC(=O)c1ccc(C(F)(F)F)cc1)c1ccccc1,0.0538
22,CO[C@@H]1COC(=O)[C@H](C)NC(=O)CC=C[C@@H](C)[C@H](NS(=O)(=O)c2ccc(C)cc2)COC(=O)CC=C[C@@H]1C,-0.412
23,COC(=O)C1=C(C)N(Cc2ccccc2)c2c(C(=O)OC)c(C(=O)OC)c(C(=O)OC)c(=O)n2[C@@H]1c1ccccc1,0.437
24,CO[C@H]1COC(=O)[C@@H](Cc2ccccc2)NC(=O)[C@@H](C)COC(=O)CC=C[C@@H]1C,-0.277
25,CC(C)NC(=O)[C@@]1(Cc2ccccc2I)c2ccccc2C(=O)N(C2CCCCC2)[C@H]1c1ccc(CO)cc1,0.991
26,COc1ccc([Si](C)(C)[C@H]2[C@H](CC(=O)N3Cc4ccccc4C[C@H]3CO)O[C@@]3(C(=O)N(Cc4cccc(N5CCOC5=O)c4)c4ccccc43)[C@@H]2C)cc1,-0.235
27,O=C1NC(=O)C2C1C=CC(C(O)C=Cc1ccc([N+](=O)[O-])cc1)N2Nc1ccccn1 (stereo not given),0.123
28,CO[C@H]1COC(=O)CC=C[C@H](C)[C@@H](OC)COC(=O)CC=C[C@@H]1C,-0.706
29,COc1cc(Cc2cc3c(c(CCc4ccccc4)n2)[Si](C(C)C)(C(C)C)OC3)cc(OC)c1OC,-0.386
30,NC(=O)NCC#Cc1ccc2c(c1)[C@]1(C(=O)N2)[C@H](C(N)=O)[C@H]2C(=O)O[C@H](c3ccccc3)[C@H](c3ccccc3)N2[C@@H]1c1ccccc1OCCO,0.543
